Compounds with a hit are over-represented: about 6.2% of the library has one in this group of screens.
NTR1 agonist – NTR1 (human) agonism. P30989. NTR1-U2OS beta-arrestin-GFP spot imaging, agonist mode. activation, % at 20 µM. 330,000 tested, 0.17% active. AID 493036;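 active = activation at or above 40% of the spot to cytoplasm intensity ratio, with at least 20 cells analyzed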;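 note: 0% = DMSO without peptide and 100% = 100 nM NTR1 peptide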
AHR act – activators of human aryl hydrocarbon receptor | P35869 | AHR-responsive luciferase reporter cells, luminescence | activation, % at 5 µM | 320,000 tested, 2.5% active | AID 2796; in the data active = activation above about 47%;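 note: 0% = vehicle wells and 100% = reference agonist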
Target sequence (P35869 whole entry, looked up): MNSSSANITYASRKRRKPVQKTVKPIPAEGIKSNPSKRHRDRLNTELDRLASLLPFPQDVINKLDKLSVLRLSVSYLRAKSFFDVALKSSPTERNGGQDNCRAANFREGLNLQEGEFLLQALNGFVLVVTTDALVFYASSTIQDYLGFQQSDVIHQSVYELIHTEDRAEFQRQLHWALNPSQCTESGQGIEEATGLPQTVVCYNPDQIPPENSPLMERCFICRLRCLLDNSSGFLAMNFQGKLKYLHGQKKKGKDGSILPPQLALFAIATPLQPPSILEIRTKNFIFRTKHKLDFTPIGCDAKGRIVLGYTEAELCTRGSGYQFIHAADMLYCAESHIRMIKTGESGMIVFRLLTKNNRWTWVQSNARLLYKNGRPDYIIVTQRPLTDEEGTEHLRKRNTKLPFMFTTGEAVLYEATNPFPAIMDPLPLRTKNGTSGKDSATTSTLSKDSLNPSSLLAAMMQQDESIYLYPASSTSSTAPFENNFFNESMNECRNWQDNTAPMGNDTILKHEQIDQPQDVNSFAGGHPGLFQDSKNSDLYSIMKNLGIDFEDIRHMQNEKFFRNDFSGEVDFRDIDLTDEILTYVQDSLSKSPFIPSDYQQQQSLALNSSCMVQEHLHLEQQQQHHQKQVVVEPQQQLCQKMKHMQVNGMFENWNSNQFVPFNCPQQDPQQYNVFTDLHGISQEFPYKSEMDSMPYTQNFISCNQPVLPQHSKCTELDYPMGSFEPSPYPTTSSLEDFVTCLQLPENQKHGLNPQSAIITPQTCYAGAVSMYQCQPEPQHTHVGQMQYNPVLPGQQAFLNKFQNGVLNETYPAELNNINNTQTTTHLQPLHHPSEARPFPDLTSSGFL
Cardio protect – modulators protecting cardiomyocytes from myocardial damage | H9c2 cardiomyocytes, H2O2 injury protection, ATPLite, 2 h | protection from H2O2 cell death, % at 20 µM | 360,000 tested, 0.63% active;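 active = compounds giving at least 50% protection of heart cells from peroxide-induced death in the single-dose screen, raw or plate-pattern-corrected value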;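 note: 0% = DMSO wells with peroxide and 100% = DMSO wells without peroxide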
Mot1-301 SUMO – SUMOylation pathway inhibition by Mot1-301 growth rescue; 320,000 tested, 1% active; growth rescue, % at 18.8 µM; S. cerevisiae Mot1-301 growth rescue, ATP luminescence, 38.5C; percent above DMSO median, 100 means doubled; AID 2716;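 active = every valid replicate shows activation above 250% relative to neutral control wells; inactive = the rest, any valid replicate at or below 250%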;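 note: OY570 slx delta 5 strain wells were the positive control but not used for scaling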
AI-2 QS mod – Vibrio harveyi AI-2 quorum sensing modulation | Vibrio harveyi JMH597 AI-2 luminescence/OD600 ratio, 9 h; stronger effect = lower value; strain lacks LuxN and CqsS sensors; 0 = neutral-control median | activity change, % at 7.5 µM | 300,000 tested, 0.4% active; in the data active = activity change below about -75%, passing the limit was not always enough;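 note: luminescence divided by OD600 gain over 9 h not by final OD600 alone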
GRIN3A LBD mod – modulators (binders) of human NR3A ligand-binding domain; Tm shift relative to glycine control, % at 25 µM; NR3A LBD differential scanning fluorimetry, Tm shift; 0% = protein alone, 100% = glycine-bound protein; 340,000 tested, 2.5% active; AID 1259313;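 active = melting temperature shift of at least 10% of the positive control shift, at one fixed dose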
* hit, by the source's call.

Cc1ccc(C(=O)NN=Cc2ccc3c(c2)OCO3)cc1 was read as Cardio protect -9.5 and GRIN3A LBD mod -22.9.
`COc1cc(NC(=O)CSc2nnnn2Cc2ccc3c(c2)OCO3)cc(OC)c1` gave NTR1 agonist -1.0, AHR act 70.7*, Cardio protect 8.3, Mot1-301 SUMO 7.3, AI-2 QS mod 35.3 and GRIN3A LBD mod 6.5.
`COc1cccc(/C=N/NC(=O)c2nnn(-c3nonc3N)c2C(C)C)c1OCc1ccc(F)cc1` gave NTR1 agonist 6.5, AHR act 2.4, Cardio protect 12.0, Mot1-301 SUMO 20.8, AI-2 QS mod 21.2 and GRIN3A LBD mod 5.5.
`C/C(=N\NC(=O)c1cccc(N/N=C(\C)c2ccncc2)c1)c1ccncc1` gave NTR1 agonist 2.4, AHR act 66.7*, Cardio protect 68.3*, Mot1-301 SUMO -3.3, AI-2 QS mod 21.3 and GRIN3A LBD mod -15.1.
`CCn1nc(C)c(CN2CCC(n3nccc3NC(=O)CCCc3ccccc3)CC2)c1C` gave NTR1 agonist 0.1, AHR act 1.8, Cardio protect -2.7, Mot1-301 SUMO 53.5, AI-2 QS mod 9.4 and GRIN3A LBD mod -3.6.
Screening Cc1ccsc1/C=N/n1c(-c2ccccn2)n[nH]c1=S returned NTR1 agonist 0.5, AHR act 50.8*, Cardio protect 4.9, Mot1-301 SUMO -6.3, AI-2 QS mod 25.7 and GRIN3A LBD mod -1.1.
`COC(=O)CCCC(=O)N1CCC(CCC(=O)NCc2ccc(F)cc2)CC1` gave NTR1 agonist -0.4, AHR act -1.8, Cardio protect -0.4, Mot1-301 SUMO -8.8, AI-2 QS mod 7.8 and GRIN3A LBD mod -4.4.
Screening CC1(C(=O)NCc2ccccc2Br)CCN1Cc1ccc(-c2ccccn2)cc1 (stereo not given) returned Cardio protect -22.4.
`O=C(c1ccccc1-c1nc(-c2ccccc2)no1)N1CCOCC1` gave NTR1 agonist 3.3, AHR act 5.2, Cardio protect 16.9, Mot1-301 SUMO -0.1, AI-2 QS mod 1.8 and GRIN3A LBD mod -1.0.
For COc1ccc2nc(SCC(=O)N3CC(=O)Nc4ccccc43)c(C#N)cc2c1 the results were NTR1 agonist -0.5, AHR act 42.9, Cardio protect 23.0, AI-2 QS mod 13.7 and GRIN3A LBD mod -1.1.
Screening COc1cccc(-c2nc(-c3ccc(C(=O)O)cc3)no2)c1 returned NTR1 agonist -1.1, AHR act 6.3, Cardio protect -4.5, Mot1-301 SUMO -7.7, AI-2 QS mod 18.7 and GRIN3A LBD mod -0.6.
CCc1nnc(NC(=O)CCC(=O)Nc2ccc(Cl)cc2)s1 was read as NTR1 agonist 1.2, AHR act 2.3, Cardio protect 16.8, Mot1-301 SUMO 5.5, AI-2 QS mod 16.4 and GRIN3A LBD mod -0.2.
Cc1ccc2[nH]c3c(NCCN4CCOCC4)ncnc3c2c1 was read as NTR1 agonist -1.7, Cardio protect -3.5, AI-2 QS mod -15.0 and GRIN3A LBD mod 1.6.
O=C1CC(c2ccc(S(=O)(=O)NC3CC3)cc2)CN1 (stereo not given) was read as NTR1 agonist -0.4, AHR act -1.5, Cardio protect 0.8, Mot1-301 SUMO 51.6, AI-2 QS mod 31.6 and GRIN3A LBD mod -1.6.
Cc1cc(C)c(C(=O)CC(=O)c2ccccc2Cl)c(O)c1 was read as NTR1 agonist 1.3, AHR act 1.2, Cardio protect 50.6*, Mot1-301 SUMO -8.7, AI-2 QS mod 23.9 and GRIN3A LBD mod -3.1.
Cn1cnnc1SC1c2cccc3cccc(c23)C1NS(=O)(=O)c1ccccc1 (stereo not given) was read as NTR1 agonist -0.6, AHR act 10.5, Cardio protect -4.9, Mot1-301 SUMO -3.7, AI-2 QS mod 13.8 and GRIN3A LBD mod 4.5.
`Cc1c(NC(=O)C2CCN(S(=O)(=O)c3ccc(Cl)cc3)CC2)c(=O)n(-c2ccccc2)n1C` gave NTR1 agonist -2.1, AHR act 1.9, Cardio protect 0.7, Mot1-301 SUMO 11.8, AI-2 QS mod 37.0 and GRIN3A LBD mod 12.7*.
CC(=O)NC(c1ccc(Cl)cc1Cl)c1ccc2cccnc2c1O (stereo not given) was read as NTR1 agonist 2.2, Cardio protect 34.9, Mot1-301 SUMO inactive, AI-2 QS mod -83.6* and GRIN3A LBD mod -1.6.
COc1ccc(Cc2n[nH]c(=O)c3ccccc23)cc1OC was read as NTR1 agonist 0.3, AHR act 0.4, Cardio protect 61.9*, Mot1-301 SUMO -2.1, AI-2 QS mod 19.2 and GRIN3A LBD mod 1.9.
For CCOc1ccccc1-c1nc(-c2cccc(Br)c2)no1 the results were NTR1 agonist 5.2, AHR act 64.0*, Cardio protect -5.4, Mot1-301 SUMO -21.2, AI-2 QS mod 5.9 and GRIN3A LBD mod -10.6.
For CC(C)CC(=O)N1CCN(c2ccc(NC(=O)c3ccco3)cc2)CC1 the results were NTR1 agonist -0.3, AHR act -4.2, Cardio protect -3.0, Mot1-301 SUMO -21.1, AI-2 QS mod 20.5 and GRIN3A LBD mod 12.6*.
For COc1ccccc1C(=O)NNC(=O)c1ccc(Br)o1 the results were NTR1 agonist 0.9, AHR act 55.2*, Cardio protect -3.7, Mot1-301 SUMO 6.6, AI-2 QS mod 15.7 and GRIN3A LBD mod -1.1.
Screening C[C@H](CO)N1C[C@H](C)[C@@H](CN(C)C(=O)Nc2ccc(C(F)(F)F)cc2)Oc2c(NC(=O)Nc3ccccc3)cccc2C1=O returned NTR1 agonist 6.9, AHR act 2.4, Cardio protect 14.0, Mot1-301 SUMO 7.1 and GRIN3A LBD mod 14.7*.
For COc1ccccc1C(=O)N/C(=C\c1cn(S(=O)(=O)N(C)C)c2ccccc12)C(=O)N1CCOCC1 the results were NTR1 agonist 1.8, AHR act 1.8, Cardio protect 15.2, Mot1-301 SUMO 4.2, AI-2 QS mod 22.9 and GRIN3A LBD mod -0.2.
COc1cc(OC)cc(C(=O)NC(=S)Nc2ccc(NC(=O)c3ccco3)cc2)c1 was read as NTR1 agonist 8.5, AHR act 41.3, Cardio protect 2.9, Mot1-301 SUMO 2.5, AI-2 QS mod 21.5 and GRIN3A LBD mod 18.5*.
Cc1cc2[nH]c3c4ccccc4nc(C)c3c2cc1C was read as Cardio protect -22.0 and GRIN3A LBD mod 10.3*.
For CC(C)C(N)c1csc(Nc2ccc(S(C)(=O)=O)cc2)n1 (stereo not given) the results were Cardio protect 7.0.
`O=C([C@H]1O[C@@H](n2ccc(=O)[nH]c2=O)[C@H](O)[C@@H]1O)N1CCN(c2ccc(Cl)cn2)CC1` gave Cardio protect 2.7.
`CC(C)n1c2ccccc2c2nc3ccccc3nc21` gave NTR1 agonist 6.7, AHR act 56.9*, Cardio protect -6.1, Mot1-301 SUMO -1.9, AI-2 QS mod 7.9 and GRIN3A LBD mod 8.4.
Screening O=C(COc1ccccc1)Nc1ccc([N+](=O)[O-])cc1 returned NTR1 agonist -1.2, AHR act -8.8, Cardio protect 0.9, Mot1-301 SUMO -16.0, AI-2 QS mod 12.2 and GRIN3A LBD mod -1.8.
